Shown are actives, neighbours in structure and some others; about 19% of the full set was active somewhere.
IL-1B inflam inh – blocks inflammasome-driven IL-1 beta release. activity change, % at 57.5 µM. 4.7% of 360,000 active. THP-1 LPS/ATP IL-1B secretion, AlphaLISA, 16 h; hits give low values; in the data active means activity change below about -50%; inconclusive means mostly about -30% to -49%
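Secreted IL-1B measured by AlphaLISA bead assay after 16 h compound exposure of THP-1 cells; compounds (final up to 57.5 uM) added 1 h before LPS (250 ng/mL) and ATP (1.25 mM) stimulation; lower signal means less secretion.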
DT40 TDP1 CPT – growth inhibition of DT40 Tdp1-/-;hTDP1 cells with camptothecin (screen for TDP1 inhibitors). chicken DT40 Tdp1-/-;hTDP1 cells + 20 nM CPT, ATP luminescence, 48 h. Potency, µM (highest dose often 46.2 µM), for the others: at the highest dose activity change, negative = growth inhibition, most hits filed as inhibitors. 12% of 420,000 active; further: potency means the concentration at half of the fitted maximal effect; nearly all actives have a fitted effect of over 55% in size
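Cell growth measured by CellTiter-Glo luminescence after a minimum 48 h, 37 C compound exposure with 20 nM CPT in Tdp1-knockout DT40 cells stably expressing hTDP1, seeded 400/well; qHTS titration format.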
TDP1 cell noCPT – qHTS for Inhibitors of human tyrosyl-DNA phosphodiesterase 1 (TDP1): qHTS in cells in absence of CPT. DT40 Tdp1-/- hTDP1 cells, no CPT, ATP luminescence, 48 h. Potency, µM (doses to about 46.2 µM), for inactives: top-dose activity change, negative = growth inhibition, most hits filed as inhibitors. 15% of 420,000 active. AID 686978, 2013; further: potency means the concentration at half of the fitted maximal effect; nearly all actives have a fitted effect of over 55% in size
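A cellular qHTS used chicken DT40 cells lacking endogenous Tdp1 but carrying stably transfected human TDP1. Compounds were applied without camptothecin, and cell growth kinetics were judged by ATP-dependent luminescence after ≥48 hr.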
HT1080-NT tox – kills 2HG-producing HT-1080-NT fibrosarcoma cells; 1.6% of 360,000 active; HT-1080-NT fibrosarcoma viability, CellTiter-Glo ATP luminescence, 48 h; Potency, µM (top dose mostly 46.1 µM), without a hit: at the highest dose activity, negative = less viability, actives largely listed as cytotoxic;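 further: NT is the 2HG producing partner of a matched IDH1 knockdown line; potency means the concentration at half of the fitted maximal effect; 0% = DMSO-treated cells and -100% = media-only wells without cells; nearly all actives have a fitted effect of over 55% in size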
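Viability by CellTiter-Glo luminescence after 48 h compound exposure at 37C of HT-1080-NT cells (750/well, RPMI, 5% FBS). % activity scaled between DMSO wells and medium-only wells, then curve-fitted and categorized by curve class.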
HT1080 IDH1KD tx – kills HT-1080 cells with IDH1 knockdown | HT-1080 IDH1 knockdown viability, ATP luminescence, 48 h | Potency, µM (highest dose often 46.1 µM), inactives show at the highest dose activity, negative = toxicity, most hits filed as cytotoxic | 2% of 360,000 active | AID 686971;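 further: potency means the concentration at half of the fitted maximal effect; 0% = DMSO wells and -100% = cell-free medium wells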
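HT-1080-IDH1KD cells (IDH1 knocked down), 750/well in RPMI with 5% FBS, treated with compound 48 h at 37 degrees C. Viability by CellTiter-Glo luminescence, normalised to DMSO and no-cell wells; concentration-response curves classed.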
* hit, by the source's call; ? = inconclusive; / = no result shown; ! = not confirmed by another sample; [ ] = another dose, or the depositor's remark. Unless noted, the call rests on the fitted dose curve; in most records, active means well fitted curve in the direction sought with a large enough effect; inconclusive means small, poorly fitted or top-dose-only effect, or another doubt; inactive means no such curve, though single readings can be large; an effect the other way counts as inactive or inconclusive. Unless noted, on the % scale 0 is the no-effect control and ±100 the full control effect.

SMILES	IL-1B inflam inh	DT40 TDP1 CPT	TDP1 cell noCPT	HT1080-NT tox	HT1080 IDH1KD tx
COC(=O)[C@]1(C)CC[C@@]2(C)CC[C@@]3(C)C4=CC=C5C(=CC(=O)C(O)=C5C)[C@@]4(C)CC[C@@]3(C)C2C1 (stereo partly drawn)	/	1µM*	0.73µM*	/	/
CC1CCOC(=O)C=CC=CC(=O)OC2CC3OC4C5OC5(C)C(O)CC4(COC(=O)C1O)C2(C)C31CO1 (stereo not drawn)	-104*	0.15µM*	0.15µM*	?	/
c1ccc2c(CCNC3=NCCC3)c[nH]c2c1	-7	-8%	-20%	-2%	-5%
O=C(CCS(=O)(=O)c1ccccc1)Nc1nnc(-c2ccco2)o1	-2	?	?	1%	-5%
Cc1ccc2c(c1)[C@@H]1CN(C)CC[C@@H]1N2C(=O)Nc1cccc(C(F)(F)F)c1	-25	11µM*	11µM*	13µM*	?
CCCCN1C(=O)NC(=O)C2(Cc3c(nc4ccccn4c3=O)N3CCc4ccccc4C32)C1=O (stereo not drawn)	21	-19%	-15%	-10%	1%
COC(=O)c1c2[n+](cc3cc(OC)c(OC)cc13)CCc1cc(OC)c(OC)cc1-2	-8	18µM*	21µM*	21%	10%
COc1ccc(CCNCc2ccccc2)cc1	-15	-10%	?	-1%	-3%
O=C1NC(=O)C2(CCN(S(=O)(=O)c3ccccc3)CC2)C(=O)N1	-7	-2%	-15%	1%	10%
Cc1nc2c(C(=O)N3CCC4(CC3)OCCO4)cnn2c(C)c1Cc1cccc(Cl)c1	-2	?	?	-7%	-7%
Cc1ccc(C[n+]2c(-c3ccc(C)cc3)cc(-c3ccc(C)cc3)cc2-c2ccc(C)cc2)cc1	-111*	0.92µM*	0.58µM*	3.3µM*	2.6µM*
Nc1ncnc2c1ncn2[C@@H]1O[C@H](COP(=O)(O)CP(=O)(O)O)[C@@H](O)[C@H]1O	-1	4.1µM*	?	?	-20%
NS(=O)(=O)c1ccc(N=Cc2c(O)n(C3CCCCC3)c(=O)n(C3CCCCC3)c2=O)cc1	-100*	15µM*	16µM*	?	?
CCOc1cc(CNCCc2cccc(F)c2)ccc1OC	-9	?	?	-13%	-8%
CCCCCCCSc1cc(OC)c(CCN(C)C)cc1OC	-100*	?	?	-10%	-23%
CCCCN1C(=O)NC(=O)C2(Cc3c(nc4c(C)cccn4c3=O)N3CCc4ccccc4C32)C1=O (stereo not drawn)	26	21µM*	16µM*	0%	-5%
CCCCn1c(C)c(C(=O)O)c2cc(OC)ccc21	0	-30%	-9%	5%	10%
CN(C)Cc1c[nH]c2ccccc12	7	12µM*	13µM*!	-2%	2%
CC1CCC/C=C/C2CC(O)CC2C(O)/C=C/C(=O)O1 (stereo not drawn)	-56*	0.29µM*	0.37µM*	?	?
CCCC1(CC(C)CC)C(=O)NC(=O)NC1=O (stereo not drawn)	2	-9%	-24%	4%	5%
Nc1c2c(nc3sc4c(c13)CCCC4)CCCC2	-88*	?	?	?	?
O=C(O)/C=C/CO	/	-3%	-4%	/	/
O=C(NC1CN2CCC1CC2)c1cc(Cl)c([N+](=O)[O-])c2nc[nH]c12 (stereo not drawn)	-104*	?	?	6%	4%
O=C(Nc1ccc(F)cc1)OC1CN2CCC1CC2 (stereo not drawn)	-5	-8%	-16%	17%	14%
COc1c(C)cc(C(=O)C2CCCN(Cc3cnc(C)s3)C2)cc1C (stereo not drawn)	0	?	26µM*	-4%	-7%
SMILES	IL-1B inflam inh	DT40 TDP1 CPT	TDP1 cell noCPT	HT1080-NT tox	HT1080 IDH1KD tx
CCN(C(=O)CSc1ncccc1C(=O)Oc1cccc([N+](=O)[O-])c1)c1cccc(C)c1	-55*	-10%	?	0%	1%
CC(C)C(C)(NC(=O)c1cccn(Cc2ccc3c(c2)OC(F)(F)O3)c1=O)C(N)=O (stereo not drawn)	-3	1%	-22%	-5%	1%
CN(C)CCC=C1c2ccccc2CCc2ccccc21	?	24µM*!	27µM*!	?	23µM*
Cc1ccccc1Cc1c(C)nc2c(C(=O)NCc3ccco3)cnn2c1C	?	14µM*	?	?	?
Cc1ccc2c(c1)C1CN(C)CCC1N2C(=O)Nc1cccc(C(F)(F)F)c1 (stereo not drawn)	-4	21µM*	?	?	?
COc1ccc(C(CC(=O)c2ccc3c(c2)OCO3)c2c(O)c3ccccc3oc2=O)cc1OC (stereo not drawn)	0	-19%	23µM*	-5%	2%
O=C(CN1CCCC1)Nc1ccc(Cl)cc1C(=O)c1ccccc1	-2	?	-20%	0%	10%
N#CC1=C(N)Oc2c(c(=O)sc3ccccc23)C1c1ccncc1 (stereo not drawn)	27	?	?	?	21µM*
Cc1cccc(N2C(=O)NC(=O)/C(=C\C=C\c3ccco3)C2=O)c1	-96*	2.9µM*	8.2µM*	?	?
Cc1cc(C(=O)CN2C(=O)c3ccccc3C2=O)c(C)n1C1CC1	-12	?	?	9%	10%
C[C@]12CCC3=C4CCC(=O)C=C4CC[C@H]3C1CC[C@@H]2O (stereo partly drawn)	22	9%	?	-20%	-12%
O=C(O)c1cccc(NC(=O)N2C[C@H]3C[C@@H](C2)c2cccc(=O)n2C3)c1	3	41%	9%	12%	8%
COC(=O)C1=C(c2cccc(C#N)c2)C[C@@H]2CC[C@H]1N2C(=O)NCCOc1ccccc1Cl	-4	18µM*	16µM*	6%	5%
CCc1cc2c(=O)n(C(C)C(=O)OC3CCCCC3)cnc2s1 (stereo not drawn)	2	?	?	2%	-9%
Nc1ccccc1	/	-17%	-19%	/	/
CN(c1ccc(OCC(=O)N2CCN(C/C=C/c3ccccc3)CC2)cc1)S(=O)(=O)c1cccs1	-5	13µM*	5.8µM*	-26%	-23%
CCOC(=O)C(O)(c1ccc(NC(=O)c2ccc(Cl)c(Cl)c2)cc1)C(F)(F)F (stereo not drawn)	-25	?	16µM*	-1%	-7%
Cc1ccnc(NS(=O)(=O)c2ccc(N=Cc3c(O)n(C)c(=O)n(C)c3=O)cc2)n1	34	0%	5%	11%	3%
C[C@H](NC(=O)N1C[C@H]2C[C@@H](C1)c1cccc(=O)n1C2)C(=O)Nc1cccc(F)c1	-14	4%	12%	8%	11%
